Screening data: PubChem BioAssay, National Center for Advancing Translational Sciences (NCATS)
DT40 TDP1 CPT = DT40-hTDP1 cell growth loss with CPT; AID 686979; 420,000 compounds, 12% hits; chicken DT40 Tdp1-/-;hTDP1 cells + 20 nM CPT, ATP luminescence, 48 h; Potency, µM (doses to about 46.2 µM), most hits filed as inhibitors; also: nearly all actives have a fitted effect of over 55% in size
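Cell growth measured by CellTiter-Glo luminescence after a minimum 48 h, 37 C compound exposure with 20 nM CPT in Tdp1-knockout DT40 cells stably expressing hTDP1, seeded 400/well; qHTS titration format.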
DT40 TDP1 no CPT = qHTS for Inhibitors of human tyrosyl-DNA phosphodiesterase 1 (TDP1): qHTS in cells in absence of CPT; DT40 Tdp1-/- hTDP1 cells, no CPT, ATP luminescence, 48 h; Potency, µM (titrated, usually from 46.2 µM), actives largely listed as inhibitors; 420,000 compounds, 15% hits; AID 686978, 2013; also: nearly all actives have a fitted effect of over 55% in size
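Chicken DT40 Tdp1-/- cells complemented with human TDP1, screened without camptothecin (DMSO vehicle only), 400 cells/well. Compounds pin-transferred, cells incubated at 37 °C for at least 48 hr. Growth read as ATP-dependent luminescence (CellTiter-Glo, 30 min at RT).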
uPA generation = cell surface uPA generation inhibition | cell surface uPA generation assay, qHTS | Potency, µM (doses to about 38.3 µM), most hits filed as inhibitors | 330,000 compounds, 0.31% hits | AID 540303; active = well fitted inhibition curve with a large enough effect; inconclusive = small, poorly fitted or top-dose-only effect; inactive = no such curve, though single readings can be large or run the other way; tested in mouse RAW 264.7 cells; also: nearly all actives have a fitted effect of over 55% in size
HT1080NT lethal = kills 2HG-producing HT-1080-NT fibrosarcoma cells. HT-1080-NT fibrosarcoma viability, CellTiter-Glo ATP luminescence, 48 h. Potency, µM (series often up to 46.1 µM), hits mostly cytotoxic. 360,000 compounds, 1.6% hits;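 also: NT is the 2HG producing partner of a matched IDH1 knockdown line; nearly all actives have a fitted effect of over 55% in size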
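Viability of the 2HG-overproducing fibrosarcoma line after 48 hours of compound exposure at 37 degrees C was determined by luminescence with CellTiter-Glo, and concentration-effect curves were then fitted and categorized.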
IL-1B inflam inh = blocks inflammasome-driven IL-1 beta release. activity change, % at 57.5 µM. 360,000 compounds, 4.7% hits. THP-1 LPS/ATP IL-1B secretion, AlphaLISA, 16 h; stronger effect = lower value; in the data active = activity change below about -50%; inconclusive = mostly about -30% to -49%
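THP-1 cells pretreated 1 hr with compounds (up to 57.5 uM final), then stimulated with LPS (250 ng/mL final) plus ATP (1.25 mM final); secreted IL-1B measured by AlphaLISA after 16 hr, decreased signal indicating inhibition.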
HT1080 IDH1KD tx = kills HT-1080 cells with IDH1 knockdown | HT-1080 IDH1 knockdown viability, ATP luminescence, 48 h | Potency, µM (titrated, usually from 46.1 µM), hits mostly cytotoxic | 360,000 compounds, 2% hits
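In this qHTS, HT-1080 cells depleted of IDH1 are exposed for 48 h at 37 °C to compound titrations. Toxicity is scored from CellTiter-Glo luminescence, with DMSO as full viability and medium alone as none.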
A number is an active result. Rows were chosen to be rich in hits. Some 19% of all compounds tested hit in one or more screens of this group. Unless noted, calls follow the shape of the dose curve; as a rule, active = well fitted curve in the direction sought with a large enough effect; inconclusive = small, poorly fitted or top-dose-only effect, or another doubt; inactive = no such curve, though single readings can be large; an effect the other way counts as inactive or inconclusive.

`CCc1ccc(-c2nc(CS(=O)CC(=O)NCCc3ccc(C)cc3)c(C)o2)cc1` (configuration not stated) gave DT40 TDP1 CPT 23µM and DT40 TDP1 no CPT inconclusive.
Cc1ccc(S(=O)(=O)N2CCN(C(=O)COC(=O)CNC(=O)c3ccccc3F)CC2)c(C)c1 was read as DT40 TDP1 CPT inactive, DT40 TDP1 no CPT inactive, uPA generation inactive, HT1080NT lethal inactive, IL-1B inflam inh inactive and HT1080 IDH1KD tx inactive.
CCN(Cc1ccccc1)c1ccc(/C=N/NC(=S)NC(C)C)cc1 was read as DT40 TDP1 CPT 2.59µM, DT40 TDP1 no CPT 2.91µM, uPA generation inactive, HT1080NT lethal inactive, IL-1B inflam inh inactive and HT1080 IDH1KD tx inactive.
`CN(C)CCN(C(=O)CCc1ccccc1)c1nc2c(F)cc(F)cc2s1` gave DT40 TDP1 CPT inactive, DT40 TDP1 no CPT inactive, uPA generation inactive, HT1080NT lethal inactive, IL-1B inflam inh inactive and HT1080 IDH1KD tx inactive.
For O=C(CSc1nc(-c2ccccc2)[nH]c1-c1ccccc1)Nc1ccc2c(c1)OCO2 the results were DT40 TDP1 CPT 21µM and DT40 TDP1 no CPT 15µM.
Screening O=C(Cc1coc2cc3c(cc12)CCC3)NCC1(N2CCCCC2)CCCCC1 returned DT40 TDP1 CPT inconclusive, DT40 TDP1 no CPT inconclusive, uPA generation inactive, HT1080NT lethal inconclusive, IL-1B inflam inh -82.3 and HT1080 IDH1KD tx inconclusive.
CC1Cc2nc(SCC(=O)NCC3CCCO3)n(-c3ccc(F)cc3)c(=O)c2S1 (configuration not stated) was read as DT40 TDP1 CPT inactive, DT40 TDP1 no CPT inactive, uPA generation inactive, HT1080NT lethal inactive, IL-1B inflam inh inactive and HT1080 IDH1KD tx inactive.
Screening COc1cccc(/C=N/NC(=O)C[n+]2ccccc2)c1OC returned DT40 TDP1 CPT inactive, DT40 TDP1 no CPT inactive, uPA generation inactive, HT1080NT lethal inactive, IL-1B inflam inh inactive and HT1080 IDH1KD tx inactive.
`CCOc1cc(/C=N\Nc2ccc([N+](=O)[O-])cc2)ccc1OCC(=O)Nc1ccc(C)c(C)c1` gave DT40 TDP1 CPT 23µM, DT40 TDP1 no CPT 15µM, uPA generation inactive, HT1080NT lethal inactive, IL-1B inflam inh inactive and HT1080 IDH1KD tx inactive.
For Cn1c(=O)c2[nH]c(-c3ccccc3Cl)c(O)c2n(C)c1=O the results were DT40 TDP1 CPT inactive, DT40 TDP1 no CPT inactive, uPA generation inactive, HT1080NT lethal inactive, IL-1B inflam inh inactive and HT1080 IDH1KD tx inactive.
Cc1cc(C)c(-n2c(C)cc(/C=C3/NC(=O)NC3=O)c2C)c(C)c1 was read as DT40 TDP1 CPT inconclusive, DT40 TDP1 no CPT 15µM, uPA generation inactive, HT1080NT lethal inconclusive, IL-1B inflam inh inactive and HT1080 IDH1KD tx inconclusive.
COc1ccc2c(c1)[C@H]1[C@H](CO2)[C@H](c2ccccc2)[C@]2(C)C(=O)Nc3ccc(F)cc3C(=O)N12 was read as DT40 TDP1 CPT inconclusive, DT40 TDP1 no CPT inconclusive, uPA generation inconclusive, HT1080NT lethal inconclusive, IL-1B inflam inh -57.1 and HT1080 IDH1KD tx inconclusive.
Screening COCCNC(=S)N1CCc2cc(OC)c(OC)cc2C1COc1ccc(F)cc1 (configuration not stated) returned DT40 TDP1 CPT inconclusive, DT40 TDP1 no CPT inconclusive, uPA generation inactive, HT1080NT lethal inactive, IL-1B inflam inh inactive and HT1080 IDH1KD tx inconclusive.
For O=C(C=Cc1ccccc1)c1ccc([N+](=O)[O-])cc1 the results were DT40 TDP1 CPT inconclusive, DT40 TDP1 no CPT 18.4µM, uPA generation inactive, HT1080NT lethal inconclusive, IL-1B inflam inh inactive and HT1080 IDH1KD tx inconclusive.
Screening Cc1ccc(C(=O)NCC(c2ccco2)N2CCc3ccccc3C2)cc1C (configuration not stated) returned DT40 TDP1 CPT 18.4µM, DT40 TDP1 no CPT 20.6µM, uPA generation inactive, HT1080NT lethal inactive, IL-1B inflam inh inactive and HT1080 IDH1KD tx inactive.
`Cc1ccc(NC(=O)C2=COCCO2)cc1S(=O)(=O)N1CCOCC1` gave DT40 TDP1 CPT inactive, DT40 TDP1 no CPT inactive, uPA generation inactive, HT1080NT lethal inactive, IL-1B inflam inh inactive and HT1080 IDH1KD tx inactive.
O=C(CCCCn1cnc2c(=S)nc[nH]c21)Nc1ccc(C(=O)O)c(O)c1 was read as DT40 TDP1 CPT inactive, DT40 TDP1 no CPT inactive, uPA generation inactive, HT1080NT lethal inactive, IL-1B inflam inh inactive and HT1080 IDH1KD tx inactive.
Cc1onc(-c2ccccc2)c1-c1nnc(COC(=O)c2ccc(O)cc2)o1 was read as DT40 TDP1 CPT inactive, DT40 TDP1 no CPT inconclusive, uPA generation inactive, HT1080NT lethal inactive, IL-1B inflam inh inactive and HT1080 IDH1KD tx inactive.
Screening CN(C)C(=O)c1cccc(-c2ccc3nncn3c2)c1 returned DT40 TDP1 CPT inactive, DT40 TDP1 no CPT inactive, HT1080NT lethal inactive, IL-1B inflam inh inactive and HT1080 IDH1KD tx inactive.
For CCN(CC)c1ccc(-c2nc(-c3ccco3)no2)cc1[N+](=O)[O-] the results were DT40 TDP1 CPT inconclusive and DT40 TDP1 no CPT 25.9µM.
`CC1CC(C)CN(C(=O)c2ccc(S(=O)(=O)N3CCCC3)cc2)C1` (configuration not stated) gave DT40 TDP1 CPT inactive, DT40 TDP1 no CPT inactive, uPA generation inactive, HT1080NT lethal inactive, IL-1B inflam inh inactive and HT1080 IDH1KD tx inactive.
`CCOCCCn1c(SC(C)C(=O)NCC2CCCO2)nc2sc(C)c(C)c2c1=O` (configuration not stated) gave DT40 TDP1 CPT inactive, DT40 TDP1 no CPT inactive, uPA generation inactive, HT1080NT lethal inactive, IL-1B inflam inh inactive and HT1080 IDH1KD tx inactive.
`Cc1cc(C)cc(NC(=O)N2CCC(CN3CCc4ccccc4C3)CC2)c1` gave DT40 TDP1 CPT inconclusive and DT40 TDP1 no CPT 13µM.
Screening CC(=O)N(C)c1nnc(-c2ccccn2)s1 returned DT40 TDP1 CPT inactive, DT40 TDP1 no CPT inconclusive, uPA generation inactive, HT1080NT lethal inactive, IL-1B inflam inh inactive and HT1080 IDH1KD tx inactive.
Screening N#Cc1cc2ccc(N3CCOCC3)cc2cc1C#N returned DT40 TDP1 CPT 7.3µM, DT40 TDP1 no CPT 12µM, uPA generation inactive, HT1080NT lethal inactive, IL-1B inflam inh inactive and HT1080 IDH1KD tx inconclusive.
`CN(C)CCCN(C(=O)c1cc(-c2cccs2)nc2ccccc12)c1nc2ccc(F)cc2s1` gave DT40 TDP1 CPT 23µM, DT40 TDP1 no CPT 13µM, uPA generation inactive, HT1080NT lethal 8.2µM, IL-1B inflam inh -59 and HT1080 IDH1KD tx 21µM.
Screening CC(C)C(=O)Nc1ccc(NC(=O)c2cccc3c(Br)cccc23)cc1 returned DT40 TDP1 CPT 16.4µM, DT40 TDP1 no CPT inconclusive, uPA generation inactive, HT1080NT lethal inactive, IL-1B inflam inh inactive and HT1080 IDH1KD tx inactive.
COC(=O)c1ccc(C23CC4(C2)[C@H](CN(CC2CCCCC2)[C@@H]4c2ccccc2)C3c2ccccc2)cc1 (some centres not stated) was read as DT40 TDP1 CPT 26µM, DT40 TDP1 no CPT inconclusive, uPA generation inactive, HT1080NT lethal inactive, IL-1B inflam inh inactive and HT1080 IDH1KD tx inactive.
`COc1ccc([C@H]2CC(=O)C=C(c3ccc4ccccc4c3)C2)cc1OC` gave DT40 TDP1 CPT inconclusive, DT40 TDP1 no CPT 16µM, uPA generation inactive, HT1080NT lethal inactive, IL-1B inflam inh inconclusive and HT1080 IDH1KD tx inactive.
